Reference: PubChem BioAssay AID588466 (NMMLSC, 2011)
Where “and” joins values, the source holds several entries; their conditions need not be identical. Identical values can stand only once. The whole screen tested about 2,100 compounds, of which about 30 (1%) were called active. Not all results are given here. A number with no mark means an inactive call.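 The calls were made as follows: active = compounds whose mean binding response over two repeats is below 75% of the DMSO control; inactive = the rest.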

Molecular target: Desmoglein-3 (Homo sapiens) (UniProt P32926)
Assay: blockers of pemphigus antibody–desmoglein-3 interaction – biochemical, cherry pick 1, bead-based, flow cytometry, confirmation (AID 588466);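 also: 100% = 2% DMSO vehicle and 0% = excess soluble DSG3 blocking control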
Details: Protein G beads with DSG3, scFv-GFP binding, at 10 µM, hits give low values

Chain of Desmoglein-3 (Homo sapiens) (P32926 whole entry, looked up): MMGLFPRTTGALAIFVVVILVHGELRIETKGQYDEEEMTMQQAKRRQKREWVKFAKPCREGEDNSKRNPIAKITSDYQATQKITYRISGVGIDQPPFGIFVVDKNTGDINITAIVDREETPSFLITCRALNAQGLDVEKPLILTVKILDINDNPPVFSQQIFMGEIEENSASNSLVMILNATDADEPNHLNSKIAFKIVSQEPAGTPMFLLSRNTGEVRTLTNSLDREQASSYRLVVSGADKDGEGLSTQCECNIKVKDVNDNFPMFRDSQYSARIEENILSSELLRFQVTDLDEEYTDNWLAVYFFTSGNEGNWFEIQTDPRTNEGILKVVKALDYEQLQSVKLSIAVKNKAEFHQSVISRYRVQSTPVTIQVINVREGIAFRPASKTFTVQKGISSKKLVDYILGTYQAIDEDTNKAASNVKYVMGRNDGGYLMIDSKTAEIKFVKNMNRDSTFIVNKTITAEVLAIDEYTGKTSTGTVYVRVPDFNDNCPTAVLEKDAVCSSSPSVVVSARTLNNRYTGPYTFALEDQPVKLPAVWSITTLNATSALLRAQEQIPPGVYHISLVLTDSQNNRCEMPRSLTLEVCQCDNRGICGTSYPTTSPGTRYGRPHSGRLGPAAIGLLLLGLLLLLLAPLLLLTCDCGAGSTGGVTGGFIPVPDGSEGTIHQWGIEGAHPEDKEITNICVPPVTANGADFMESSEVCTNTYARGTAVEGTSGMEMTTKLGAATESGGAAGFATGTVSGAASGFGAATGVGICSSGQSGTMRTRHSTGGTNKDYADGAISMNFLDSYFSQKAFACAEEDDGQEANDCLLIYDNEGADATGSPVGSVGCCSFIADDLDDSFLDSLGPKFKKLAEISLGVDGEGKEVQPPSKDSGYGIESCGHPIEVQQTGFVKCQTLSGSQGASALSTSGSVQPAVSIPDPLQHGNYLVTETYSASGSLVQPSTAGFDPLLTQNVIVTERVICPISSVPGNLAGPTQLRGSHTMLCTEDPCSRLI

Row | SMILES | binding response (% of DMSO)
1 | CNC(=O)CN1C(=O)NC(c2ccccc2)(c2ccccc2)C1=O | 100%
2 | COc1ccc(-n2c(SCC(=O)O)nc3sc4c(c3c2=O)CCCC4)cc1 | 103%
3 | O=C(NCCCN1CCOCC1)c1cc2nc(-c3ccco3)cc(C(F)(F)F)n2n1 | 101%
4 | COc1ccc(CNC(=O)c2cnc(C)cn2)cc1 | 101%
5 | CCN1C(=O)[C@H]2[C@@H](c3ccc(C)cc3)N3C(=O)N(c4ccc(OC)cc4)C(=O)[C@@]3(Cc3ccccc3)[C@H]2C1=O | 98.4%
6 | Cc1ccc(NC(=O)Cc2ccc([N+](=O)[O-])cc2)c(Br)c1 | 95.5%
7 | CSCCC(NC(=O)C1CCC(C)CC1)C(=O)OCC(=O)c1ccc(Cl)cc1 (configuration not stated) | 107%
8 | N#Cc1c(-c2ccc(F)cc2)cc(-c2ccccc2)nc1SCC(=O)NCC(=O)O | 99.8%
9 | COc1ccc(NC(=O)CCCC(=O)c2ccccc2)cc1 | 103%
10 | CCOc1ccc(-n2nc3ccc(NC(=O)c4ccc5c(c4)OCCO5)cc3n2)cc1 | 85.4%
11 | CCOC(=O)c1nn(-c2ccccc2)c(=O)c2c(NC(C)=O)scc12 | 111%
12 | COc1ccc(CCN2C(=O)C(Oc3ccccc3C)C2c2ccc3c(c2)OCO3)cc1OC (configuration not stated) | 101%
13 | CCOC(=O)N1CCC(NC(=O)c2cc3c(-c4ccc(Cl)cc4)nn(C)c3s2)CC1 | 95.6%
14 | CC(=O)c1ccc(NC(=O)Cn2cnc(S(=O)(=O)N3CCC(C)CC3)c2)cc1 | 98.2%
15 | CCOc1ccc2nc(NC(=O)c3ccc(S(=O)(=O)N4CCOCC4)cc3)sc2c1 | 77.7%
16 | COc1ccc(-c2cn3c(C)c(C(=O)NC(C)C)sc3n2)cc1 | 95.9%
17 | CCCOC(=O)CSc1nc(N)c(C#N)c(CC)c1C#N | 108%
18 | CC(=O)Nc1nnc(CCS(=O)(=O)c2ccc(C)c(C)c2)s1 | 104%
19 | CN(CCC1CCOCC1)C(=O)C1CCC(=O)N(CCc2ccccc2)C1 (configuration not stated) | 101%
20 | CSc1nc(C2CC2)cc(-c2cccs2)c1C#N | 94.5%
21 | CC1C(=O)N2CCCc3cc(S(=O)(=O)N4CCC(C(N)=O)CC4)cc1c32 (configuration not stated) | 104%
22 | CC(=O)C1=C(O)CC(c2ccccc2)CC1=NCCc1c(C)[nH]c2ccc(C)cc12 (configuration not stated) | 96.5%

Row | SMILES | binding response (% of DMSO)
23 | CCN(CC(=O)Nc1ccc(S(=O)(=O)N2CCCCC2)cc1)Cc1ccccc1 | 98%
24 | Cc1ccc(NS(=O)(=O)c2ccc3c(c2)oc(=O)n3C)cc1F | 99.5%
25 | Cc1c(C(=O)N2CCN(c3ccc(F)cc3)CC2)sc2nc(-c3ccccc3)cn12 | 101%
26 | COc1ccc(NC(=O)CSc2nnc(Cc3ccc(C)cc3)c(=O)n2N)cc1 | 92.4%
27 | CC(=O)c1ccc(OCC(O)CN2CC(C)OC(C)C2)cc1 (configuration not stated) | 104%
28 | CCn1cc(C(=O)NCc2cccnc2)c(=O)c2cc(F)c(N3CCN(C(=O)c4ccco4)CC3)cc21 | 105%
29 | CC(=O)c1cccc(N(C(=O)CNC(=O)c2cccs2)C(C(=O)NCC2CCCO2)c2ccccc2)c1 (configuration not stated) | 102%
30 | CCN(CC)c1ccc(/C=N/N2C(=O)c3ccccc3C2=O)cc1 | 102%
31 | Cc1ccccc1NC(=O)Nc1nc2ccc(S(C)(=O)=O)cc2s1 | 89.9%
32 | S=C(NCCCN1CCOCC1)N1CCN(c2cccc(Cl)c2)CC1 | 100%
33 | COc1ccc(NC(=O)NN2CCN(C)CC2)c(OC)c1 | 99.8%
34 | CCn1nc(C(=O)OCc2c(C)noc2C)c2ccccc2c1=O | 104%
35 | COc1ccc(Br)c(C(=O)Nc2cccc(S(=O)(=O)N3CCOCC3)c2)c1 | 98.5%
36 | Cc1ccc(C)c(N2CCN(C(=O)Cc3cn(C)c4ccccc34)CC2)c1 | 104%
37 | Cc1ccc(Cn2cnc3c(nnn3Cc3ccc(Cl)cc3)c2=O)cc1 | 90% and 97.5%
38 | COc1cccc(C(=O)Nc2cc(-c3cn4cccnc4n3)ccc2C)c1 | 102%
39 | CSCC[C@H](NC(=O)C1CCN(S(=O)(=O)c2ccc(C)cc2)CC1)C(=O)NCc1ccco1 | 106%
40 | COc1ccc(-c2nc(C#N)c(NCc3ccccc3Cl)o2)cc1 | 89.4%
41 | CC(C)Oc1ccc(C(=O)Nc2ccc(NC(=O)c3ccco3)c(Cl)c2)cc1 | 100%
42 | COc1ccc(-c2cc(=O)oc3cc(OCC(=O)Nc4ccccn4)ccc23)cc1 | 88.2%
43 | NNc1nc2c(-c3ccc(Cl)cc3)nnn2c2ccccc12 | 91.9%
44 | COc1ccc(C(=O)NCc2nnc(SCC(=O)N3CCc4ccccc43)n2C2CCCCC2)cc1 | 91%

Row | SMILES | binding response (% of DMSO)
45 | COc1ccc(CCN2CC(C(=O)OCC(=O)NC(Cc3ccccc3)C(C)=O)CC2=O)cc1OC (configuration not stated) | 102%
46 | Cc1cc(=O)oc2cc(OCC(=O)OCC(=O)Nc3ccccc3Br)ccc12 | 112%
47 | CCOC(=O)c1cc(-c2ccc(/C=C3/C(=O)N(c4ccc(C(=O)O)cc4)N=C3C)o2)ccc1Cl | 54.4% (active)
48 | COc1ccc(S(=O)(=O)N2CCCCCC2)cc1NC(=O)CCNC(=O)c1ccc(Cl)cc1 | 107%
49 | COc1ccc(C(=O)COc2ccc3ccc(=O)oc3c2)c(OC)c1 | 104%
50 | CCN1CCN(c2ccc(S(=O)(=O)N3CCOCC3)cc2NC(=O)CCSC)CC1 | 105%
51 | CCOc1cccc(C(=O)Nc2ccc(N3CCN(S(C)(=O)=O)CC3)cc2)c1 | 90.8%
52 | CC(=O)c1c(C)[nH]c(C(=O)NCc2ccc(Cl)cc2)c1C | 105%
53 | COc1cccc(C(=O)NCCn2ccc3ccccc32)c1 | 112%
54 | COc1ccc(-c2cc(NC(=O)c3cncn3-c3ccccc3)ccc2OC)cc1 | 107%
55 | CCOc1c(Br)cc(C(=O)Nc2cccc(S(=O)(=O)N3CCOCC3)c2)cc1OC | 102%
56 | COc1ccc(CC(=O)OCC(=O)NCc2ccc3c(c2)OCO3)cc1OC | 99.5%
57 | O=C(Nc1cccc(NC(=O)c2ccc(Cl)cc2)n1)c1ccc(Cl)cc1 | 100%
58 | O=C(CN1CCN(S(=O)(=O)c2ccccc2)CC1)Nc1cccc(C(F)(F)F)c1 | 110%
59 | CC1CC(C)CN(c2ncc3c(n2)CC(c2ccccc2)CC3=O)C1 (configuration not stated) | 99%
60 | Cc1ccsc1-c1nc(-c2ccccc2)c(-c2ccccc2)[nH]1 | 77.9%
61 | C[C@H](CO)N1C[C@H](C)[C@@H](CN(C)Cc2ccc(-c3ccccc3)cc2)Oc2c(NS(=O)(=O)c3cn(C)cn3)cccc2C1=O | 98.2%
62 | C=CCN1C2CCCC1CC(NC(=O)Nc1cccc(C(C)=O)c1)C2 (configuration not stated) | 104%
63 | CCOC(=O)Cc1csc(NC(=O)COc2ccccc2)n1 | 99.8%
64 | Cc1ccc(NC(=O)COc2ccc3c(c2)OCO3)c(C)c1 | 103%
65 | CCOc1ccc2c(c1)C(NC(C)=O)C(=O)N2CCN1CCOCC1 (configuration not stated) | 97.4%
66 | Nc1nc(SCc2nnc(SCC(=O)O)n2-c2ccccc2)nc2sc3c(c12)CCCC3 | 106%

Row | SMILES | binding response (% of DMSO)
67 | COc1ccc(-n2ccc(=O)c(C(=O)Nc3ccc(S(=O)(=O)Nc4nccs4)cc3)n2)cc1 | 99.6%
68 | CSc1nc2ccc(NC(=O)c3cccs3)cc2s1 | 102%
69 | Cc1nc(SCc2nc3c([N+](=O)[O-])cccc3[nH]2)c2oc3ccccc3c2n1 | 108%
70 | C=C(Br)CN1[C@@H](Cc2ccccc2)[C@H](O)[C@@]23C=C[C@@H](C[C@@H]2S1(=O)=O)O3 | 101%
71 | CCOC(=O)CSc1nc2sc(C)c(C)c2c(=O)n1N | 104%
72 | CN(Cc1cc2ccccc2[nH]c1=O)S(C)(=O)=O | 100%
73 | COc1ccc2cc(C(=O)COC(=O)COc3ccc4c(C)cc(=O)oc4c3)ccc2c1 | 91.2%
74 | COc1ccc(CNC(=O)c2ccc(Cl)c(NC3=NC4CS(=O)(=O)CC4S3)c2)cc1 (configuration not stated) | 104%
75 | COc1ccc(CNS(=O)(=O)c2cn(C)c(=O)n(C)c2=O)cc1 | 95%
76 | O=C(O)c1ccc(-c2ccc(/C=C3\NC(=O)N(Cc4ccc(Cl)cc4)C3=O)o2)cc1Cl | 103%
77 | O=C(NCCCN1CCOCC1)c1cc(-c2cccc(Br)c2)nc2ccccc12 | 102%
78 | CCOc1ccc(NC(=O)c2nc(SCC)ncc2Cl)cc1 | 101%
79 | COc1ccc(NC(=O)c2ccc(NC(=O)CN3CCN(c4ccccc4)CC3)cc2)cc1 | 90.4%
80 | CC(=O)Nc1ccc(C(=O)OCC(=O)c2ccc(S(=O)(=O)N3CCCCC3)cc2)cc1 | 110%
81 | COc1ccc(NC(=O)c2cc(-c3ccc(C)o3)nc3ccccc23)cc1OC | 103%
82 | Cc1nnc(NC(=O)c2ccc(-c3ccc(Cl)cc3)o2)s1 | 104%
83 | Cc1cnc(C(=O)N2CCN(S(=O)(=O)c3cc(C(F)(F)F)cc(C(F)(F)F)c3)CC2)cn1 | 110%
84 | O=C(c1cc(S(=O)(=O)N2CCOCC2)ccc1F)N1CCCc2ccccc21 | 104%
85 | CCCN(CCC)CCNC(=O)Cn1cnc2sc(C)c(S(=O)(=O)N3CCOCC3)c2c1=O | 99.3%
86 | C=CCn1c(O)c(C2=c3ccccc3=NC2=O)s/c1=N/c1nccs1 | 71.7%
87 | CC(C)Oc1ccc(C(=O)Nc2c3c(nn2-c2ccccc2)CS(=O)(=O)C3)cc1 | 96.5%
